Assay outcomes from PubChem.
Only some compounds are listed: those with a hit (about 6.2% of all), similar ones and a draw of the others.
LASV entry inh: qHTS for Inhibitors of binding or entry into cells for Lassa Virus; 1.2% of 300,000 active; Lassa virus pseudotype entry inhibition, cell reporter; Potency, µM (top dose mostly 37.9 µM), for the others: at the highest dose activity change, negative = inhibition, most hits filed as inhibitors; calls by dose curve; tested in HEK293 cells; further: potency means the concentration at half of the fitted maximal effect; nearly all actives have a fitted effect of over 50% in size
FMDV inh: High Throughput Screening for Foot and Mouth Disease Virus Antivirals; FMDV antiviral cell-based qHTS; Potency, µM (top dose mostly 57.9 µM), inactives show at the top dose activity change, negative = inhibition, actives largely listed as inhibitors; 1.2% of 410,000 active; calls by dose curve; tested in HEK293T cells; further: read-out not given here; potency means the concentration at half of the fitted maximal effect; nearly all actives have a fitted effect of over 45% in size
Marburg entry inh: qHTS for inhibitors of binding or entry into cells for Marburg Virus. Marburg virus pseudotyped entry inhibition, cell reporter. Potency, µM (highest dose often 37.8 µM), inactives show top-dose activity change, negative = inhibition, usual class: inhibitors. 1.8% of 300,000 active. AID 540276, 2011; calls by dose curve; tested in HEK293 cells; further: potency means the concentration at half of the fitted maximal effect
HCMV inh: qHTS Assay for inhibitors of the human cytomegalovirus (HCMV). activity change, negative = inhibition, % at 57.5 µM. AID 1259415, 2018. HFF cells, HCMV-luciferase reporter, 72 h; hits give low values. 4.5% of 410,000 active; in the data active means activity change below about -60%; inconclusive means no clear call, values can overlap the other calls; inactive means above about -39%
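Compounds were evaluated in HFFs infected with an HCMV luciferase reporter virus (MOI 1 PFU/cell). Luciferase in lysates collected 72 h post infection served as the replication measure.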
* marks the source's active call; other numbers are inactive results; ? = inconclusive; . = not tested or not shown; [ ] = dose if it differs, or a comment. On the % scale 0 is the no-effect control and ±100 the full control effect.

SMILES	LASV entry inh	FMDV inh	Marburg entry inh	HCMV inh
CC1=C(C(=O)OCc2ccccc2)C(c2ccccc2Cl)NC(=O)N1C (configuration not stated)	-15.8%	17.8µM*	-0.3%	-20.1
CC(=O)C1=C(C)Nc2ncnn2C1c1cccc(OCc2ccccc2)c1 (configuration not stated)	.	?	.	7.7
COc1cccc(C2CC(=O)Nc3cc4c(cc32)OCO4)c1OC(C)C (configuration not stated)	-28.9%[46.1 µM]	?	?	?
COC(=O)Cc1ccc(NC(=O)c2ccc(C(C)(C)C)cc2)cc1	6.51µM*	10µM*	?	-92.8*
O=C1NC(=O)c2cc(Nc3ccccc3)c(Nc3ccccc3)cc21	?	.	23.1µM*	.
O=C(CCn1nnc2ccccc2c1=O)NCC1CCC(C(=O)O)CC1 (configuration not stated)	-6.4%	-4.3%	0.4%	-4.8
CCCC(=O)N1CCN(c2ccc(NC(=O)c3cc4ccccc4o3)cc2Cl)CC1	15.8µM*	4.47µM*	?	-102.5*
O=C(NCCc1nc(-c2ccccc2Cl)no1)c1ccccc1	.	-9.9%	.	?
CCN(CC(=O)Nc1ccc2c(c1)OCCO2)S(=O)(=O)c1ccc(C)cc1	-0.1%	9.2%	-6.8%	-8.3
CCOc1ccc(C(C)=O)cc1CSC(=N)N	-6.2%[46.1 µM]	-13.3%	?	46.8
CC(C)Cc1ccc(C(C)/C=C2/CCC(CN3CCCCC3)C2=O)cc1 (configuration not stated)	?	39.8µM*	?	-28.2
CCN1CCN(c2ncnc3c2cnn3-c2cccc(C)c2)CC1	?	24.5%	.	-0.3
CCS(=O)(=O)c1nc(S(=O)(=O)c2ccc(C)cc2)c(N2CCN(CCO)CC2)s1	.	-6.2%	.	-32.6
O=C(c1ccc2c(c1)N(Cc1ccc(F)cc1)C(=O)c1ccccc1S2(=O)=O)N1CCC(Cc2ccccc2)CC1	?	?	?	-63.5*
CNCCC[C@]12CC[C@H](C3=C1CCCC3)C1CCCCC12 (some centres not stated)	.	.	4.61µM*	.
CCOC(=O)N1CCN(C(=O)CCN2C(=O)/C(=C\c3ccc(OC)c(OC)c3)SC2=S)CC1	.	-5.9%	.	-9.5
COc1cccc(NC(=O)CN(C)C(=O)c2cc(-c3ccco3)nc3ccccc23)c1	-11.9%	-21.3%	?	-25.6
O=C(c1cccnc1)N1CCN(c2ccc(Cl)cc2)CC1	-1.4%	-10.9%	3.1%	-28.0
Cc1ccc(-c2onc(C)c2C)cc1S(=O)(=O)N1CCOc2ccc(Cl)cc21	-22.2%[46.1 µM]	?	.	-62.3*
Cc1cccc(N=C2NC(=O)/C(=C/c3cccs3)S2)c1	?	32.4%	?	-0.7
CCN1C(=O)S/C(=C/c2ccc(Oc3ccc([N+](=O)[O-])cn3)c(OC)c2)C1=O	.	-16.9%	.	?
Cc1ccc(C(C)C)c(OCc2ccc(C(=O)N/N=C/c3ccc(C(=O)O)cc3)cc2)c1	.	-22.5%	.	0.0
COc1ccccc1C(=O)NC(=O)CSc1nncn1C	19.7%	-14.8%	0.9%	-10.9
Cc1cc(Cl)c(S(=O)(=O)N2CCSCC2)cc1OCC(=O)NC1CCCCC1	?	-54.9%	9.2µM*	-95.3*
O=C(Nc1nc2ccc(F)cc2s1)C1=NN(c2ccccc2)C(=O)CC1	12.8%	0.0%	14.4%	39.9
SMILES	LASV entry inh	FMDV inh	Marburg entry inh	HCMV inh
COc1ccc(CC(=O)Nc2cccc(S(=O)(=O)N3CCCC3)c2)cc1OC	.	-27.4%	.	-85.4*
COc1ccc(-c2cc(CNC(=O)CCl)on2)cc1	?	?	?	-62.6*
CCCc1cc(=O)[nH]c(SCC(=O)Nc2sc3c(c2C#N)CCC(C)C3)n1 (configuration not stated)	-10.0%[46.1 µM]	7.4%	33.2%[46.1 µM]	-61.0*
O=c1cc(-c2ccccc2)c2ccc3c(c2o1)CN(Cc1ccccc1)CO3	19.4%[46.1 µM]	0.1%	2.9%[46.1 µM]	-13.5
CC[C@]12c3[nH]c4ccc(Cl)cc4c3CCN1C(=O)[C@@H](CC(=O)NCC13CC4CC(CC(C4)C1)C3)C[C@@H]2C(=O)N1CCN(C(=O)c2ccco2)CC1	.	?	.	-106.1*
Cc1ccc(-n2c(SCc3nc(-c4ccc(Cl)cc4)no3)nnc2-c2ccncc2)cc1	-17.8%[46.1 µM]	?	?	-22.8
COc1ccc(NC(=O)CN(C)S(=O)(=O)c2cccc3cccnc23)cc1	.	-13.3%	.	-65.7*
COC(=O)C1=C(c2ccc(-c3ccccc3)c(F)c2)C[C@@H]2CC[C@H]1N2C(=O)NCc1cc(C)oc1C(F)(F)F	.	0.0%	.	-8.1
CC(C)(C)c1ccc(/C=N/Nc2cccc(C(=O)O)c2)cc1	.	44.7µM*	.	159.8
CCOC(=O)CSc1nc2c(sc(=S)n2-c2ccccc2)c(=O)[nH]1	-2.1%	-21.6%	0.6%	-26.5
Cc1ccc(S(=O)(=O)CCC(O)c2ccc(Cl)cc2)cc1 (configuration not stated)	.	-16.8%	.	-102.5*
CCOC(=O)Cc1csc(NC(=O)COc2ccc(N(C)S(=O)(=O)c3cccs3)cc2)n1	-28.0%	25.1µM*	?	11.4
Cc1onc(-c2c(F)cccc2Cl)c1C(=O)Nc1sc2c(c1C(N)=O)CCC2	-27.6%	?	?	-74.2*
Cc1cc(C)c(NC(=O)Cn2nnc(S(=O)(=O)c3ccc(C)c(C)c3)c2N)c(C)c1	-8.6%[46.1 µM]	-6.9%	-19.4%[46.1 µM]	?
CCC(c1nnnn1Cc1cccs1)N1CCN(C(=O)c2ccco2)CC1 (configuration not stated)	.	-0.7%	.	0.7
Cn1cc([N+](=O)[O-])c(C(=O)Nc2sc3c(c2C#N)CCC3)n1	.	10.2%	.	-101.2*
Cc1ccccc1C(=O)Nc1ccc2nc(SCC(=O)N(C)c3ccccc3)sc2c1	?	-42.7%	4.6%[46.1 µM]	?
Cc1cc(Cl)c(S(=O)(=O)NC2CCCC2)cc1OCC(=O)NC1CCCCC1	?	-12.2%	?	-90.1*
COc1cccc(C(=O)Nc2ccc(NC(C)=O)cc2)c1	0.1%	63.2%	?	30.5
COc1ccc(CNC(=O)c2ccc(S(=O)(=O)NCc3ccco3)cc2)cc1	.	7.0%	.	45.9
CCCCSc1ccc2nc(-c3ccc(C#N)cc3)cn2c1	?	-2.3%	-25.3%	-4.0
CCOc1ccc(C(=O)c2ccncc2)cc1	-5.4%	.	2.1%	14.2
Cc1cccc(CCNS(=O)(=O)c2cnc[nH]2)c1	3.3%	-2.6%	?	21.8
O=Nc1c(-c2c(O)[nH]c3cc(Br)ccc23)[nH]c2ccccc12	?	0.6%	?	-68.0*
COc1ccc(-c2noc(CCCC(=O)NC3CCCCC3)n2)cc1	-30.0%[46.1 µM]	-22.1%	?	-72.3*
CC1Cc2ccccc2N1C(=O)CSc1nnc(-c2ccccc2)c(-c2ccccc2)n1 (configuration not stated)	?	?	?	-83.0*
O=[N+]([O-])c1ccc(/C=N/Nc2cc(Cl)nc(-c3ccccc3)n2)cc1	-12.9%	-24.4%	-12.8%	-28.0
Cc1ccc2nc(-c3sc4nc(C)cc(C)c4c3N)[nH]c2c1	12.6µM*	3.6%	?	249.4
CCOn1c(=O)c(-c2ccc(C)cc2)[n+]([O-])c2ccccc21	.	0.9%	.	-60.3*
COCCOC(=O)C1=C(C)NC(=O)NC1c1ccc(-c2ccc(F)cc2)o1 (configuration not stated)	-28.5%	-3.5%	-27.2%[46.1 µM]	?
